Results on 9 molecules are retold here after PubChem BioAssay (NCI).

Compounds without any hit were thinned out: in the full panel of roughly 83,000, 20% have a hit.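 Note: values are percent growth. 100 is the growth of untreated cells, values between 100 and 0 indicate rising inhibition; between -100 and 0 indicates cell death.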 Values without a mark were called inactive. Calls of active or inactive are those of the source. The calls were made as follows: active = growth percent below 10; inactive = the rest.

What all share (test): NCI-60 one-dose screen, 48 h (100 = growth as untreated, 0 = no growth, -100 = all killed)
The test system of one assay is SK-MEL-2 melanoma. The conditions noted are these: 10 µM unless noted.
Another assay deals with EKVX NSCLC. The conditions noted are these: 10 µM unless noted.
For another assay, the system named is SN12C renal. The conditions noted are these: 10 µM unless noted.
A further assay concerns TK-10 renal. As to conditions: 10 µM unless noted.
For another assay, the system named is ACHN renal. The conditions noted are these: 10 µM unless noted.
In another assay the test system is A498 renal. As to conditions: 10 µM unless noted.
For the next assay, the system named is CCRF-CEM leukemia. As to conditions: 10 µM unless noted.
For another assay, the system named is MOLT-4 leukemia. As to conditions: 10 µM unless noted.
A further assay has as its system SR leukemia. As to conditions: 10 µM unless noted.
A further assay deals with RPMI-8226 leukemia. As to conditions: 10 µM unless noted.
A further assay relates to OVCAR-8 ovarian. The conditions noted are these: 10 µM unless noted.
Another assay concerns OVCAR-5 ovarian. The conditions noted are these: 10 µM unless noted.
For another assay, the system named is OVCAR-4 ovarian. The conditions noted are these: 10 µM unless noted.
The next assay concerns SK-OV-3 ovarian. The conditions noted are these: 10 µM unless noted.
The subject of another assay is IGROV1 ovarian. The conditions noted are these: 10 µM unless noted.
The subject of another assay is HS 578T breast. The conditions noted are these: 10 µM unless noted.
A further assay has as its system NCI/ADR-RES ovarian. As to conditions: 10 µM unless noted.
The test system of another assay is CAKI-1 renal. As to conditions: 10 µM.
The subject of the next assay is OVCAR-3 ovarian. As to conditions: 10 µM unless noted.

Turning to `COc1cc(NC(C)CCCN2C(=O)c3ccccc3C2=O)c2nc(C)ccc2c1OC` (stereo not drawn), the growth with SK-MEL-2 melanoma is 96.8%; in the assay on EKVX NSCLC, 96.3%; in the assay with SN12C renal, 92.1%; in the assay on TK-10 renal, 98.8%; with ACHN renal, 99.5%; with A498 renal it was 97.5%. Also, the growth was -56.3% (active) with CCRF-CEM leukemia; 73.6% with MOLT-4 leukemia; 36.7% with SR leukemia; 70.1% with RPMI-8226 leukemia; 88.2% with OVCAR-8 ovarian; 100% with OVCAR-5 ovarian. Moreover, the growth with OVCAR-4 ovarian is 69.4%; with SK-OV-3 ovarian, 106%; with IGROV1 ovarian, 129%; in the assay with HS 578T breast, 113%; in the assay with NCI/ADR-RES ovarian, 83.3%.
For `COC(=O)Nc1nc2ccc(Sc3ccccc3)cc2[nH]1`, the growth in the assay on SK-MEL-2 melanoma was 53%; with EKVX NSCLC, 57.1%; in the assay on SN12C renal it was 44.6%; with TK-10 renal, 65.6%; in the assay on CAKI-1 renal it was 39.1%; in the assay with A498 renal it was 13.9%. Further, the growth is 10.7% in the assay on CCRF-CEM leukemia; 14.6% with MOLT-4 leukemia; 14.5% with SR leukemia; 42.1% with RPMI-8226 leukemia; 9.03% (active) in the assay with OVCAR-8 ovarian; 49.4% in the assay on OVCAR-4 ovarian. Moreover, the growth is 13.5% in the assay with SK-OV-3 ovarian; 30.4% in the assay with IGROV1 ovarian; -78.1% (active) with OVCAR-3 ovarian; 30.3% with HS 578T breast; -30.1% (active) in the assay with NCI/ADR-RES ovarian.
On to `COc1ccc(-c2nnc(NC(=O)CN3CCN(c4cc5c(cc4F)c(=O)c(C(=O)O)cn5C4CC4)CC3)s2)cc1OC`, for which the growth with SK-MEL-2 melanoma was 102%; in the assay on EKVX NSCLC, 108%; with SN12C renal, 95.5%; in the assay with ACHN renal it was 109%; with CAKI-1 renal, 104%; with A498 renal, 80.5%. Also, the growth in the assay with CCRF-CEM leukemia is 98.9%; with MOLT-4 leukemia, 93%; in the assay on SR leukemia, 102%; in the assay on RPMI-8226 leukemia, 102%; in the assay on OVCAR-8 ovarian, 98.4%; in the assay on OVCAR-5 ovarian, 106%. In addition, the growth in the assay with OVCAR-4 ovarian was 104%; in the assay with SK-OV-3 ovarian it was 98.6%; in the assay with IGROV1 ovarian it was 104%; with OVCAR-3 ovarian, 106%; in the assay with HS 578T breast, 91.5%; with NCI/ADR-RES ovarian it was 103%.
Consider `COc1cc([C@@H]2c3cc4c(cc3C(OC3O[C@@H]5COC(C)O[C@H]5[C@H](O)[C@H]3O)C3COC(=O)[C@@H]32)OCO4)cc(OC)c1O` (stereo partly drawn), for which the growth with SK-MEL-2 melanoma is 74.6%; in the assay on EKVX NSCLC, 57.8%; in the assay on SN12C renal, 13%; with TK-10 renal, 72.5%; in the assay on CAKI-1 renal, 9.12% (active); in the assay on A498 renal, 36.2%. Further, the growth in the assay with CCRF-CEM leukemia is 6.56% (active); in the assay on MOLT-4 leukemia it was 2.96% (active); in the assay on SR leukemia it was -3.83% (active); in the assay on RPMI-8226 leukemia it was 37.4%; with OVCAR-8 ovarian, 26.9%; in the assay on OVCAR-4 ovarian, 88.3%. Moreover, the growth with SK-OV-3 ovarian is 35%; with IGROV1 ovarian, 65.4%; with OVCAR-3 ovarian, 37.1%; in the assay on HS 578T breast, 59.3%.
As for `[2H]c1nc(Nc2ncc(F)c(-c3cc(F)c4nc(C)n(C(C)C)c4c3)n2)c([2H])c([2H])c1CN1CCN(CC)CC1`, the growth is 70.5% in the assay with SK-MEL-2 melanoma; 55% in the assay with EKVX NSCLC; 47.8% in the assay on SN12C renal; 35.1% in the assay on TK-10 renal; 44.2% in the assay with A498 renal; 27.2% in the assay with CCRF-CEM leukemia. For the same molecule, the growth in the assay on MOLT-4 leukemia was 15.4%; in the assay on SR leukemia, 11.7%; in the assay with RPMI-8226 leukemia it was 34.7%; in the assay with OVCAR-8 ovarian, 74.3%; with OVCAR-5 ovarian it was 49.8%; with OVCAR-4 ovarian it was 66.1%. Moreover, the growth with SK-OV-3 ovarian is 35.7%; in the assay with IGROV1 ovarian, 39.1%; in the assay on OVCAR-3 ovarian it was 73.1%; in the assay on HS 578T breast it was 29.9%; with NCI/ADR-RES ovarian, 71%.
On to `Cc1cc(Nc2ccc(Cl)c(Cl)c2)nc(N)n1`, for which the growth in the assay on SK-MEL-2 melanoma is 102%; with EKVX NSCLC, 54.7%; in the assay on SN12C renal, 106%; in the assay on TK-10 renal, 87.3%; with A498 renal, 78.8%; in the assay on CCRF-CEM leukemia, 98.5%. Moreover, the growth with MOLT-4 leukemia is 78.8%; in the assay with SR leukemia, 78%; in the assay with RPMI-8226 leukemia, 80.9%; in the assay on OVCAR-8 ovarian, 107%; in the assay with OVCAR-5 ovarian, 105%; in the assay with OVCAR-4 ovarian, 92.8%. The growth with SK-OV-3 ovarian is 105%; with IGROV1 ovarian it was 114%; in the assay with OVCAR-3 ovarian, 98.9%; in the assay with HS 578T breast, 92.6%; in the assay with NCI/ADR-RES ovarian, 98.3%.
Consider `Cc1c(C(C)(C)C)cc(C(C)(C)C)c2c1CN(C)CO2`, for which the growth with SK-MEL-2 melanoma is 96.7%; with EKVX NSCLC it was 105%; in the assay on SN12C renal it was 107%; in the assay with TK-10 renal, 102%; in the assay with A498 renal it was 106%; in the assay with CCRF-CEM leukemia, 93.7%. Moreover, the growth is 109% with MOLT-4 leukemia; 103% in the assay with SR leukemia; 110% in the assay on RPMI-8226 leukemia; 105% in the assay with OVCAR-8 ovarian; 110% with OVCAR-5 ovarian; 105% with OVCAR-4 ovarian. Besides, the growth with SK-OV-3 ovarian is 102%; in the assay on IGROV1 ovarian it was 114%; in the assay on OVCAR-3 ovarian it was 102%; in the assay on HS 578T breast, 105%; in the assay on NCI/ADR-RES ovarian, 99.5%.
In the case of `COc1ccc(CCNC=O)cc1OC`, the growth in the assay on SK-MEL-2 melanoma is 105%; in the assay on EKVX NSCLC, 105%; in the assay with SN12C renal, 97.4%; with ACHN renal it was 101%; with CAKI-1 renal, 100%; in the assay with A498 renal, 102%. Also, the growth with CCRF-CEM leukemia is 105%; with MOLT-4 leukemia, 100%; in the assay on SR leukemia, 117%; with RPMI-8226 leukemia, 108%; with OVCAR-8 ovarian, 107%; with OVCAR-5 ovarian it was 99.7%. The growth in the assay with OVCAR-4 ovarian was 100%; in the assay on SK-OV-3 ovarian it was 114%; in the assay with IGROV1 ovarian, 94%; in the assay with OVCAR-3 ovarian it was 110%; in the assay on HS 578T breast, 105%.
As for `Cc1cn(-c2cc(C(=O)Nc3cccc(-n4ccc5c(NC(=O)c6ccccc6)nccc54)c3)cc(C(F)(F)F)c2)cn1`, the growth was 11.2% with SK-MEL-2 melanoma; 45.6% in the assay on EKVX NSCLC; 21.7% in the assay on SN12C renal; 27.6% in the assay with ACHN renal; 2.7% (active) in the assay on CAKI-1 renal; 16.1% in the assay on A498 renal. Also, the growth in the assay on CCRF-CEM leukemia was -21.7% (active); in the assay on MOLT-4 leukemia it was 12.4%; in the assay on SR leukemia it was -24.9% (active); with RPMI-8226 leukemia it was -51.7% (active); in the assay with OVCAR-8 ovarian, 4.81% (active); with OVCAR-5 ovarian it was 35.6%. The growth is 75.7% in the assay on OVCAR-4 ovarian; 13.1% in the assay with SK-OV-3 ovarian; 7.51% (active) with IGROV1 ovarian; -67.7% (active) in the assay on OVCAR-3 ovarian; 4.71% (active) in the assay with NCI/ADR-RES ovarian.
